According to PubChem BioAssay:
Inconclusive results are not listed. Calls of active or inactive are those of the source.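 How the source made its calls, unless noted: active means inhibition over a set limit, the all-compound mean plus 3 SD, in both replicate runs; inconclusive means over that limit in just one replicate run; inactive means at or under that limit in both runs.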

Columns and labels:
[1] = Her2 expression decrease, cell viability multiplex – SKBR3 breast tumor cells, AlphaScreen, ATP viability, primary screen (AID 461;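 active means Her2 level under about 52% in both replicate screens, with viability over 70% of control, limit read from the data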;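 on Her2 level: lower value means less Her2 protein in the cells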;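 on viability: percent of carrier control wells set as 100% viability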); conditions: SKBR3 Her2 protein level, 18-24 h, measured here: SKBR3 viability, ATP luminescence, at 10 µM
[2] = target: Receptor tyrosine-protein kinase erbB-2 (Homo sapiens) (UniProt P04626); test: as above; conditions: 18-24 h, at 10 µM, stronger effect = lower value
[3] = reduced viability of SK-BR-3 breast cancer cells – cell-based, 24 h, human, pilot screen (AID 572;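 active means viability at or below 10% of carrier control in both of two separate runs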;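 further: compound exposure lasted between 18 and 24 h rather than exactly 24 h; 100% = carrier-treated control wells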); conditions: SK-BR-3 viability, CellTiter-Glo luminescence, at 10 µM, stronger effect = lower value
[4] = HUVEC growth inhibition – cell-based, human, primary screen (AID 575;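 active means viability at or below 30% in both replicate assays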;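 further: 100% = median of untreated cell wells with 0.1% DMSO on each plate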); conditions: HUVEC proliferation, CellTiter-Glo luminescence, 72 h; at 10 µM; stronger effect = lower value
[5] = H69AR cell proliferation blockers – human, duplicate replicates, primary screen (AID 580;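 active means viability at or under a set limit in both replicates, limit being median viability minus 3 SD, cut at about 48% in these data, passing the limit was not always enough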;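 further: 100% = mean luminescence of untreated wells and 0% = no signal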); conditions: H69AR lung tumor cells viability, ATP luminescence, 72 h; at 10 µM; stronger effect = lower value
[6] = MRP1 drug-resistance reversers in H69AR cells – cell-based, doxorubicin co-treatment, pilot screen (AID 601;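 active means viability loss from added drug above about 55%, and viability with drug at most 40%, in both replicates, limit read from the data, passing the limit was not always enough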); conditions: CellTiter-Glo, 72 h, at 10 µM; for differential viability (reversal): stronger effect = higher value
[7] = yeast transport mutant growth inhibition pilot in 384-well plates, post-Golgi transport modulator project (AID 636; in the data active means inhibition above about 31%); conditions: absorbance 615 nm, about 18 h, stronger effect = higher value
[8] = growth suppression of yeast trafficking mutant, preliminary HTS, modulators of trafficking downstream of Golgi apparatus project, 1536-format plate, OD 615 nm (AID 637; in the data active means inhibition above about 30%); conditions: yeast transport mutant growth, absorbance 615 nm, 18 h; stronger effect = higher value
[9] = S. cerevisiae growth inhibition in permissive medium (OD615), pilot counter-assay for S. cerevisiae lifespan shortening project, permissive growth control (AID 705;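 active means growth inhibition above 25% in both replicates, a cutoff set 3 SD above the mean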); conditions: OD615, 24 h, at 10 µM, stronger effect = higher value
[10] = S. cerevisiae growth inhibition in restrictive medium, OD615, pilot screen, restrictive growth control, yeast lifespan reduction project (AID 706;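 active means growth inhibition above a set limit, 3 SD over mean compound inhibition, in both replicates, cut at about 43% in these data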;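 further: modified DeaD lifespan yeast strain shifted to restrictive glucose medium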); conditions: OD615, 48 h, at 10 µM, stronger effect = higher value
[11] = doxorubicin toxicity protection in MRP-1 cells – H69AR cells, CellTiter-Glo, duplicate, MRP-1 activator project, pilot screen (AID 807;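 active means viability increase at or above a cutoff of the median across tested compounds plus 3 SD, cut at about 8.5% in these data, passing the limit was not always enough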;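 further: compound pretreatment 18-22 h then 72 h combined with doxorubicin; 0% = doxorubicin alone and 100% = vehicle without doxorubicin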); conditions: H69AR viability with doxorubicin, CellTiter-Glo luminescence; at 10 µM; stronger effect = higher value
[12] = viability of HCT116 without oncogenic beta-catenin – human colon tumor cells, pilot screen (AID 823;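 active means cell viability at or below a set limit in both duplicate runs, the limit being the all-compound median minus 4 SD, cut at about 23% in these data, passing the limit was not always enough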;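 further: 0% = wells killed by 20 µM Hyamine and 100% = untreated DMSO cell wells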); conditions: HCT116 beta-catenin knockout viability, CellTiter-Glo, 60 h; at 10 µM; stronger effect = lower value
[13] = viability of PTEN-null HCT116 cells – cell-based, HCT116 clonal line, CellTiter-Glo, pilot screen (AID 824;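 active means viability at or below 27.92% in each of two runs, the all-compound median minus 4 SD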;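 further: 0% = 20 µM Hyamine control and 100% = vehicle cell control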); conditions: HCT116 PTEN-deleted viability, 60 h, at 10 µM, stronger effect = lower value
[14] = RAM pathway blockade in budding yeast – dse1pr::URA3 reporter, 5-FOA selection, pilot screen (AID 869);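 further: 0% = DMSO wells with no growth and 100% = 10 µM 1-NA-PP1 with full growth; RAM network block rescues cells from 5-FOA so hits raise OD615 growth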; conditions: S. cerevisiae dse1pr::URA3 5-FOA growth, OD615, 2 d; at 10 µM; stronger effect = higher value; strain carries analog-sensitive mutant Cbk1 kinase
[15] = RAM signaling pathway blockade in yeast – S. cerevisiae, Pdr1DBD-CYC8 efflux-inhibited sensitized strain, primary screen (AID 1298;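 active means RAM network inhibition above 8.4% in each of two replicates, 3 SD over the compound average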;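 further: 0% = DMSO untreated cells without growth and 100% = 10 µM 1-NA-PP1 full growth; higher means more yeast growth rescued from 5-FOA killing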); conditions: S. cerevisiae cbk1-as DSE1-URA3 strain, 5-FOA growth OD615, 2 d; at 50 µM; stronger effect = higher value
[16] = H69AR cells + 2 uM doxorubicin, measured here: viability with 2 uM doxorubicin, stronger effect = lower value
[17] = H69AR cells, compound alone cytotoxicity

Sequence of Receptor tyrosine-protein kinase erbB-2 (Homo sapiens) (P04626 whole entry, looked up): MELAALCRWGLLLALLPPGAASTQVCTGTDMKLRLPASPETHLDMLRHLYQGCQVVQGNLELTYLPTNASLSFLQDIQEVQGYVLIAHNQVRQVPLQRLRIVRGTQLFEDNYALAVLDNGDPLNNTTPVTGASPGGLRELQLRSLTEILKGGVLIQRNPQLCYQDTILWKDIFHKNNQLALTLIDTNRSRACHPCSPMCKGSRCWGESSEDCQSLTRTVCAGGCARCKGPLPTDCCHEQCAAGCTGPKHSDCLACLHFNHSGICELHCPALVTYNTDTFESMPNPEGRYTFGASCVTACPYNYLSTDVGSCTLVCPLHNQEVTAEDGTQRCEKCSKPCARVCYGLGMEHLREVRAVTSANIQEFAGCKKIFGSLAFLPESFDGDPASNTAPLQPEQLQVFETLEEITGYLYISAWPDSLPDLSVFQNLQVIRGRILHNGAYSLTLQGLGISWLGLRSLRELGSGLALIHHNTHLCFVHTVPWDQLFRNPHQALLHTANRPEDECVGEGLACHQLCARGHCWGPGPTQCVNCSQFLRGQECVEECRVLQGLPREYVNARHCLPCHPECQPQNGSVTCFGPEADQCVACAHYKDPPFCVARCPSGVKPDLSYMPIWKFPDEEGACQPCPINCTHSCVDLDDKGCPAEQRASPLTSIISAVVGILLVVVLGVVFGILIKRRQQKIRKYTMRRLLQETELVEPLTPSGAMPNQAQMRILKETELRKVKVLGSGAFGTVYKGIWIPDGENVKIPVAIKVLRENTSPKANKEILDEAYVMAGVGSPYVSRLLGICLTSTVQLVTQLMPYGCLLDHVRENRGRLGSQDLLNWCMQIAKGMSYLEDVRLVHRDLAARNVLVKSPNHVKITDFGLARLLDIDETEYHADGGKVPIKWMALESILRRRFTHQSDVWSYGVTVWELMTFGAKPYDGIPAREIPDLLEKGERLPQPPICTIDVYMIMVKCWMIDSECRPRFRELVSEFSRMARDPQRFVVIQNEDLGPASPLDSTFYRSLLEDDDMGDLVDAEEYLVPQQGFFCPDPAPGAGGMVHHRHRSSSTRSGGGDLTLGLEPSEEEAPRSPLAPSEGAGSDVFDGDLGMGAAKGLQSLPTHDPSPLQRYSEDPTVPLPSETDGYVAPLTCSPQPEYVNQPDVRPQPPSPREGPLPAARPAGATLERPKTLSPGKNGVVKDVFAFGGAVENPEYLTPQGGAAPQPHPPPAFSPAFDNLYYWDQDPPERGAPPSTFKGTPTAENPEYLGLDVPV

SMILES	viability [1]	Her2 level [2]	viability [3]	viability [4]	viability [5]	differential viability (reversal) ([6]; H69AR cells + 2 uM doxorubicin)	viability [6, 16]	viability [6, 17]	inhibition [7]	inhibition [8]	growth inhibition [9]	growth inhibition [10]	viability increase [11]	viability [12]	viability [13]	inhibition [14]	RAM network inhibition [15]
O=C(CCn1c(=O)oc2ccccc21)NCCN1CCOCC1	104%	120% (inactive)	104% (inactive)	93.4% (inactive)	85.9% (inactive)	-3.67% (inactive)	89.6%	85.9%	0.8% (inactive)	-6.5% (inactive)	-9.38% (inactive)	-6.78% (inactive)	-1.28% (inactive)	107% (inactive)	101% (inactive)	2.63% (inactive)	4.16% (inactive)
CC(=O)N(C(C)=O)c1ncc2c([nH]c3ccccc32)c1C#N	106%	95% (inactive)	106% (inactive)	53.4% (inactive)	61.4% (inactive)	-20.5% (inactive)	81.9%	61.4%	-8.13% (inactive)	-7.26% (inactive)	-10.9% (inactive)	-11.2% (inactive)	-7.26% (inactive)	66.9% (inactive)	64.7% (inactive)	1.25% (inactive)	6.06% (inactive)
CC(=O)Nc1ccc(S(=O)(=O)N2CCN(C(=O)CCC3CCCC3)CC2)cc1	84%	98.5% (inactive)	84% (inactive)	99% (inactive)	92.9% (inactive)	-9.75% (inactive)	103%	92.9%	-1.2% (inactive)	-4.35% (inactive)	0.295% (inactive)	-1.04% (inactive)	-2.79% (inactive)	78.7% (inactive)	81.8% (inactive)	0.505% (inactive)	2.16% (inactive)
COC(=O)c1ccc(-c2nn(C)c(=O)c3ccccc23)cc1	93.5%	99.5% (inactive)	93.5% (inactive)	83.8% (inactive)	94.6% (inactive)	7.75% (inactive)	86.9%	94.6%	-5.33% (inactive)	4.17% (inactive)	3.78% (inactive)	6.35% (inactive)	-2.27% (inactive)	94.3% (inactive)	91% (inactive)	0.79% (inactive)	-1.8% (inactive)
CC1=C(C(N)=O)C(c2ccncc2)n2nc(-c3ccccc3Cl)nc2N1 (stereo not drawn)	96%	96.5% (inactive)	96% (inactive)	90.1% (inactive)	100% (inactive)	13.3% (inactive)	86.9%	100%	0.53% (inactive)	-3.11% (inactive)	-8.2% (inactive)	6.52% (inactive)	-0.22% (inactive)	94% (inactive)	98.8% (inactive)	1.56% (inactive)	-0.11% (inactive)
COc1cc(NC(=O)c2nccnc2C(=O)O)cc(OC)c1	98%	107% (inactive)	98% (inactive)	95.7% (inactive)	109% (inactive)	18.3% (inactive)	90.6%	109%	-7.6% (inactive)	-2.3% (inactive)	-8.21% (inactive)	-1.48% (inactive)	-1.6% (inactive)	96.1% (inactive)	95% (inactive)	2.17% (inactive)	-0.31% (inactive)
CC1(C)C(c2ccccc2)=NC(c2ccccc2)N1O (stereo not drawn)	86.5%	82% (inactive)	86.5% (inactive)	98% (inactive)	91.4% (inactive)	8.36% (inactive)	83%	91.4%	-0.78% (inactive)	-9% (inactive)	-0.065% (inactive)	-4.8% (inactive)	-1.73% (inactive)	95.6% (inactive)	96.5% (inactive)	0.165% (inactive)	3.18% (inactive)
O=C1c2ccccc2C(Nc2ccc(-c3nc4ccccc4[nH]3)cc2)N1Cc1ccco1 (stereo not drawn)	90.5%	102% (inactive)	90.5% (inactive)	65.9% (inactive)	83.1% (inactive)	15% (inactive)	68.1%	83.1%	0.4% (inactive)	0.5% (inactive)	-0.49% (inactive)	4.04% (inactive)	-5.99% (inactive)	59.2% (inactive)	62.1% (inactive)	2.23% (inactive)	2.26% (inactive)
CCOC(=O)c1[nH]c(C)c(C(=O)Nc2ccc(Cl)cc2)c1C	88.5%	109% (inactive)	88.5% (inactive)	73.3% (inactive)	85.9% (inactive)	-7.14% (inactive)	93%	85.9%	1.92% (inactive)	0.17% (inactive)	-1.96% (inactive)	2.55% (inactive)	2.64% (inactive)	96.7% (inactive)	95.2% (inactive)	1.79% (inactive)	3.1% (inactive)
CCC(C)NC(=O)CS(=O)(=O)Cc1nc(-c2cccc(OC)c2)oc1C (stereo not drawn)	80.5%	98% (inactive)	80.5% (inactive)	97.6% (inactive)	91.4% (inactive)	-8.61% (inactive)	100%	91.4%	-2% (inactive)	-0.66% (inactive)	3.02% (inactive)	9.5% (inactive)	0.02% (inactive)	91.9% (inactive)	93.5% (inactive)	0.02% (inactive)	3.92% (inactive)
CCC(C)C(NC(=O)C1CCC(C)CC1)C(=O)NCc1cccnc1 (stereo not drawn)	99%	87.5% (inactive)	99% (inactive)	82.4% (inactive)	102% (inactive)	5.36% (inactive)	96.3%	102%	-6.89% (inactive)	3.17% (inactive)	-12.5% (inactive)	-2.67% (inactive)	-0.91% (inactive)	86.4% (inactive)	87.7% (inactive)	0.265% (inactive)	4.7% (inactive)
CCN1C(=O)c2cccc3c(NC(=O)c4ccc(S(=O)(=O)N(C)C)cc4)ccc1c23	86%	95.5% (inactive)	86% (inactive)	53.6% (inactive)	65.9% (inactive)	-3.87% (inactive)	69.8%	65.9%	1.79% (inactive)	-7.17% (inactive)	-11.7% (inactive)	-15.2% (inactive)	-5.59% (inactive)	73.5% (inactive)	75.8% (inactive)	0.195% (inactive)	3.52% (inactive)
COc1ccc(-c2noc(COc3ccc(Cl)c(C)c3)n2)cc1	91%	115% (inactive)	91% (inactive)	99.6% (inactive)	88.4% (inactive)	4.7% (inactive)	83.7%	88.4%	-5.07% (inactive)	-7.38% (inactive)	-7.56% (inactive)	-29% (inactive)	0.12% (inactive)	101% (inactive)	91.5% (inactive)	6.36% (active)	8.54% (inactive)
Cc1nn(C(=O)c2ccoc2C)c(N)c1-c1ccccc1	101%	88.5% (inactive)	101% (inactive)	85.9% (inactive)	92.1% (inactive)	12.6% (inactive)	79.5%	92.1%	-6.27% (inactive)	-2.33% (inactive)	13% (inactive)	10.9% (inactive)	2.64% (inactive)	78.8% (inactive)	84.3% (inactive)	1.68% (inactive)	7.07% (inactive)
CCOC(=O)CCc1c(C)nc2cc(-c3ccc(F)cc3)[nH]n2c1=O	97%	99% (inactive)	97% (inactive)	97.6% (inactive)	101% (inactive)	8.37% (inactive)	92.2%	101%	-5.45% (inactive)	-7.33% (inactive)	-13.1% (inactive)	-4.2% (inactive)	-1.53% (inactive)	95.8% (inactive)	95.1% (inactive)	1.8% (inactive)	1.51% (inactive)
COc1cc2c(cc1OC)-c1nnc(C)n1C1(CCCC1)C2	87%	105% (inactive)	87% (inactive)	114% (inactive)	99% (inactive)	0.73% (inactive)	98.3%	99%	1.28% (inactive)	-1.17% (inactive)	-10.2% (inactive)	-16% (inactive)	-2.69% (inactive)	100% (inactive)	94% (inactive)	1.1% (inactive)	2.81% (inactive)
COC(=O)C(C)Sc1nc2c(c(=O)n1-c1ccccc1)SCC2 (stereo not drawn)	102%	77.5% (inactive)	102% (inactive)	84.3% (inactive)	94.9% (inactive)	-12.1% (inactive)	107%	94.9%	-6.99% (inactive)	-4.44% (inactive)	-12.1% (inactive)	-4.13% (inactive)	-1.78% (inactive)	87.1% (inactive)	90.8% (inactive)	1.94% (inactive)	4.56% (inactive)
Fc1ccc(-c2nnc3ccc(N4CCCC4)nn23)cc1	80%	90.5% (inactive)	80% (inactive)	64.2% (inactive)	94.5% (inactive)	16.8% (inactive)	77.7%	94.5%	-0.27% (inactive)	8.52% (inactive)	11.7% (inactive)	32.5% (inactive)	-5.62% (inactive)	102% (inactive)	86.3% (inactive)	0.685% (inactive)	5.61% (inactive)
CC1(C)CC(=O)C2=C(C1)NC(=O)CC2c1ccc(N(CCC#N)CCC#N)cc1 (stereo not drawn)	101%	120% (inactive)	101% (inactive)	101% (inactive)	110% (inactive)	23.6% (inactive)	86.6%	110%	-5.68% (inactive)	-1.8% (inactive)	-9.4% (inactive)	-8.29% (inactive)	0.18% (inactive)	91.5% (inactive)	100% (inactive)	1.41% (inactive)	1.8% (inactive)
